These results are taken from PubChem BioAssay (NCATS).

“And” between values parts separate entries of the source, which are not always exact repeats. Equal values may be shown once. Inconclusive results are not listed. The source made the active and inactive calls. Unless noted, calls come from the whole dose curve; as a rule, active = well fitted curve in the direction sought with a large enough effect; inconclusive = small, poorly fitted or top-dose-only effect, or another doubt; inactive = no such curve, though single readings can be large; an effect the other way counts as inactive or inconclusive.

Assay [1] can be described thus: Primary qHTS for inhibitors of nuclear receptor binding SET domain protein 2 (NSD2) in an isogenic RCH-ACV NSD2 p.E1099K mutant (9B) (AID 1645876). Note: nearly all actives have a fitted effect of over 70% in size. Note: potency is the fitted concentration of half-maximal effect. For orientation: qHTS replaces the single test concentration by a dilution series.
For assay [2], the target named is N-terminal Xaa-Pro-Lys N-methyltransferase 1 (Homo sapiens) (UniProt Q9BV86). Kind of assay: Confirmatory qHTS for Inhibitors of N-terminal methyltransferase 1 (NTMT1): MTaseGlo Assay (AID 1645874). Note: nearly all actives have a fitted effect of over 65% in size. Note: potency is the fitted concentration of half-maximal effect. The gist of the method:
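SPKRIA peptide at 1 uM was methylated by 125 nM NTMT1 using 100 uM SAM over 30 min at room temperature, following a 15 min compound preincubation. Product SAH was detected luminescently.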

A short description of assay [3]: Primary qHTS for inhibitors of nuclear receptor binding SET domain protein 2 (NSD2) in an RCH-ACV wild type WT cells (2C) (AID 1645877). Note: nearly all actives have a fitted effect of over 70% in size. Note: potency is the fitted concentration of half-maximal effect.
Assay [4] has as its target Catechol O-methyltransferase (Homo sapiens) (UniProt P21964). Description: Confirmatory Screen for Target Class Profiling of Small Molecule Inhibitors of Methyltransferases (AID 1745852). The note with it: MTase-Glo luminescence, SAH detection, recombinant enzyme; measured here: COMT max response; stronger effect = lower value.
Assay [5] concerns the target Cytochrome P450 2C9 (Homo sapiens) (UniProt P11712). Description: Cytochrome P450 family 2 subfamily C member 9 (CYP2C9) small molecule antagonists: luciferase biochemical (cell-free) qHTS assay (AID 1645842; active = well fitted curve in the direction sought with a large enough effect in the repeat runs; an effect the other way counts as inactive or inconclusive; note: potency is the fitted concentration of half-maximal effect; nearly all actives have a fitted effect of over 55% in size). The gist of the method:
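P450-Glo CYP2C9 system: proluciferin substrate with enzyme in mix containing 0.4% BSA, 10 min at room temperature, then NADPH regeneration solution added and incubated 1 h at 37C. Detection reagent stopped reaction; luminescence read after 20 min as RLU.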

Sequence of N-terminal Xaa-Pro-Lys N-methyltransferase 1 (Homo sapiens) (Q9BV86 whole entry, looked up): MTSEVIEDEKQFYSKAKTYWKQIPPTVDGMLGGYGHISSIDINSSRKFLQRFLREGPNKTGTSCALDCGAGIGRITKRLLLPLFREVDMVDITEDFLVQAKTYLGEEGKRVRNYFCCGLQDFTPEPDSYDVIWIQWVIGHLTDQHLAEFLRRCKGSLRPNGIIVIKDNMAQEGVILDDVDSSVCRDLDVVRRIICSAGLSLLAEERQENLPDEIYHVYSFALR
Sequence of Catechol O-methyltransferase (Homo sapiens) (P21964 whole entry, looked up): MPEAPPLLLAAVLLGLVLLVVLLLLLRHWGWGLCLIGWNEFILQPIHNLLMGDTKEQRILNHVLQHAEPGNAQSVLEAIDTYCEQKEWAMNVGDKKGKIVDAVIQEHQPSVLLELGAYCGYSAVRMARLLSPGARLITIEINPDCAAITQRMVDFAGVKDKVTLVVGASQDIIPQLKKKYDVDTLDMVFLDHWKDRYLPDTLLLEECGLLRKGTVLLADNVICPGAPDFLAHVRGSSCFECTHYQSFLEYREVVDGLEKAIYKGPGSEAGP
Sequence of Cytochrome P450 2C9 (Homo sapiens) (P11712 whole entry, looked up): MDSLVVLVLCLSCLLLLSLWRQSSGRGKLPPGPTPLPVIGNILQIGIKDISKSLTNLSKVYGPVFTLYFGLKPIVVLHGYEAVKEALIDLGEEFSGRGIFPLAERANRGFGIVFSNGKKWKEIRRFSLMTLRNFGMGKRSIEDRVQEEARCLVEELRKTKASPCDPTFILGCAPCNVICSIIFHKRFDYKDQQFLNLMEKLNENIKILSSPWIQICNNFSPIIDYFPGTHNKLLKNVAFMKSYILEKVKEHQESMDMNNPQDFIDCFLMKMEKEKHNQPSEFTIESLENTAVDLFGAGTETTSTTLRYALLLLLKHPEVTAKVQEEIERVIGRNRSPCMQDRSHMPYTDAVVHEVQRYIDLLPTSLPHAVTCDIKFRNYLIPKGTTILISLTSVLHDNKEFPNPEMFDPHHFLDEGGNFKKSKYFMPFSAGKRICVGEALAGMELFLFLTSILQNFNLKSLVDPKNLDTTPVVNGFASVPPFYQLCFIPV

With `CC[C@H](NC(=O)[C@H](CS(=O)(=O)CC1CC1)N[C@@H](c1ccc(F)cc1)C(F)(F)F)C(=O)C(=O)NC1CC1`, the Potency entry in assay [1] was “inactive”. For `Cc1cnc(Nc2ccc(F)cc2Cl)nc1-c1c[nH]c(C(=O)NC(CO)c2cccc(Cl)c2)c1` (centres undefined), the Potency result in assay [2] is “inactive”. Also, the Potency in assay [1] is 8.33 µM (active); in assay [3], 2300 nM (active). Turning to `CN=C(N)NCCCCC/C=C(/C)CC(C)C1OC(=O)C(C)C(O)/C=C/C(C)C(O)CC(O)C(C)C(O)CCC(C)C(O)CC2(O)OC(CC(OC(=O)CC(=O)O)CC(O)CC(O)C(C)C(O)/C(C)=C/CCC1C)CC(O)C2O` (centres undefined), in assay [1], the Potency was 3.88 µM (active). The same measure, in the same setting: the value for `CC1=C(/C=C/C(C)=C\C=C\C(C)=C/C(=O)O)C(C)(C)CCC1` was “inactive”. Turning to `Cc1cc2c(c(=O)[nH]1)OC(C(O)CC(C)C)O2` (centres undefined), the Potency entry in assay [2] and in assay [1] was “inactive” throughout. In the case of `CCOc1cc2ncc(C#N)c(Nc3ccc(F)c(Cl)c3)c2cc1NC(=O)/C=C/CN(C)C`, the Potency in assay [2] is 1200 nM (active); in assay [1] it was 459 nM (active) and 742 nM (active); in assay [3], 1.03 µM (active) and 590 nM (active). For the same compound, the activity in assay [4] was -96.3%. Take `COc1ccc(CNC(=O)c2sc3nc(C)cc(C)c3c2N)cc1`: the Potency in assay [5] was 3790 nM (active). In addition, the Potency entry in assay [3] was “inactive”.

Consider `FC(F)(F)c1cc(-c2ncn(/C=C\c3nnco3)n2)cc(C(F)(F)F)c1`, for which, in assay [1], the Potency is 2.3 µM (active).

Consider `COc1c2c(c(C)c3c1C(=O)OC3)O[C@@]1(C)CC(O)C(C(C)(C)O)[C@](C)(CCC(=O)O)[C@H]1C2` (some centres undefined), for which the Potency result in assay [1] was “inactive”. The same measure, in the same setting: the value for `CC(=O)OC[C@@]12C(=O)C[C@@H](C)[C@]3(C[C@@H](c4ccoc4)O[C@H]3OC(C)=O)[C@H]1CCC[C@]21CO1` was 12.6 µM (active). In the case of `Nc1ncnc2c([C@@H]3N[C@H](CO)[C@@H](O)[C@H]3O)c[nH]c12`, the Potency result in assay [1] is “inactive”. For `CN[C@@H]1[C@H](O[C@H]2[C@H](O[C@@H]3[C@@H](O)[C@H](O)[C@@H](N=C(N)N)[C@H](O)[C@H]3N=C(N)N)O[C@@H](C)[C@]2(O)C=O)O[C@@H](CO)[C@H](O)[C@H]1O`, the Potency result in assay [1] and in assay [3] was “inactive” each time. As to `C[C@]1(CO)CCC[C@]2(C)C3=C(CCC12)COC3` (some centres undefined), the Potency entry in assay [1] and in assay [3] was “inactive” in each case. Regarding `C/C=C1\[C@H](O[C@@H]2O[C@H](CO)[C@@H](O)[C@H](O)[C@H]2O)OC=C(C(=O)OC)[C@H]1CC(=O)OC[C@H]1O[C@@H](OCCc2ccc(O)cc2)[C@H](O)[C@@H](O)[C@@H]1O`, in assay [1], the Potency entry is “inactive”. `COC(=O)C12CCC(C)C(C)C1C1=CCC3C4(C)CCC(OC(C)=O)C(C)(C)C4CCC3(C)C1(C)CC2` (centres undefined): the Potency entry in assay [1] and in assay [3] was “inactive” throughout. Turning to `N=c1nc2n(cc1F)C1OC(CO)C(O)C1O2` (centres undefined), the results for the Potency in assay [1] and in assay [3] were 0.0578 µM (active) and 18.3 nM (active), respectively. For `CC[C@H](CO)Nc1nc(NCc2ccc(-c3ccccn3)cc2)c2ncn(C(C)C)c2n1` the same measures were 0.459 µM (active) and 230 nM (active). Consider `C=C1C(OC(C)=O)CCC2(C)CC3(OC)OC(=O)C(C)=C3CC12` (centres undefined), for which, in assay [1], the Potency result was “inactive”. On the same count and under the same terms, then `C[C@@H]1CCC/C=C/[C@H]2CC(=O)C[C@@H]2[C@@H](O)/C=C/C(=O)O1`, with “inactive”; and `CC/C=C\CC1C(=O)C=CC1(CCCCCCCC(=O)O)OC(C)=O` (centres undefined), with “inactive”. For the compound `COc1cc(/C=C/C(=O)O[C@H]2[C@H](O)[C@@H](CO)O[C@@]2(CO)O[C@H]2O[C@H](CO)[C@@H](O)[C@H](O)[C@H]2O)ccc1O`, the Potency entry in assay [1] and in assay [3] was “inactive” each time. On to `CC(C(O)/C=C/C(C)(C)O)C1CCC2(C)C3C(=O)C=C4C(CCC(O)C4(C)C)C3(C)CCC12C` (centres undefined), for which the Potency entry in assay [1] and in assay [3] was “inactive” throughout. As for `COc1c2ccoc2cc2oc(CO[C@@H]3O[C@H](CO)[C@@H](O)[C@H](O)[C@H]3O)cc(=O)c12`, the Potency entry in assay [1] and in assay [3] was “inactive” throughout. In the case of `CCc1c(C)nc2c(-c3cnn(-c4cc(CO)ccn4)c3)c[nH]n2c1=O`, the Potency result in assay [1] and in assay [3] was “inactive” throughout. Take `COc1cc2c3c(cc4ccccc4c3c1O)NC2=O`: the Potency entry in assay [1] was “inactive”. On the same count and under the same terms, then `COC(=O)C1=CO[C@@H](O[C@@H]2O[C@H](CO)[C@@H](O)[C@H](O)[C@H]2O)[C@@H]2C(COC(C)=O)=C[C@H](O)[C@H]12`, with “inactive”.

`C[C@@H]1CCC2C(C)(C)[C@H](O)CC[C@]2(C)[C@@]12Cc1c(O)cc3c(c1O2)CN([C@@H](CCC(=O)O)C(=O)O)C3=O` (some centres undefined): the Potency result in assay [1] and in assay [3] was “inactive” each time.

`C[C@@]12CC[C@@H]3[C@@](CC[C@H]4[C@@]3(C)CCC[C@@]4(C)C(=O)O)(CC1=O)C2`: the Potency result in assay [1] is “inactive”.

Take `C[C@H](NC(c1cccc(C[P+](=O)O)c1)[C@H](C)O)c1ccc(Cl)c(Cl)c1` (some centres undefined): the Potency entry in assay [1] and in assay [3] was “inactive” each time. Take `CC1=C2C[C@H]3O[C@@]3(C)CCC3O[C@@]3(C)C[C@@]2(O)OC1=O` (some centres undefined): the Potency result in assay [1] and in assay [3] was “inactive” in each case.
